Data from PubChem BioAssay.
Several values for one entry are separate records, joined by “and”; a condition that tells them apart may be missing. Equal entries are not always repeated. Inconclusive results are not listed. Activity calls are given as the source filed them.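 Rule for the calls, unless noted: active = inhibition above 50%, about 3 SD of the validation set; inactive = the rest.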

Assays:
[1] = rapamycin-like changes in RPL19A-GFP expression – cell-based, S. cerevisiae, multiplex flow cytometry, primary screen (AID 1862; in the data active = percent of DMSO control GFP below about 86%;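 note: lower values mimic rapamycin by blocking the RPL19A rise seen in DMSO cells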); conditions: S. cerevisiae RPL19A-GFP strain, flow cytometry fluorescence, 3 h; at 10 µM; stronger effect = lower value
[2] = TOR pathway GLN3 branch reporter MEP2-GFP changes – S. cerevisiae, multiplex flow cytometry, primary screen (AID 1867;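 active = GFP response, as percent of the DMSO control, above the screen-wide mean plus 3 SD, about 139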;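 note: median GFP channel fluorescence of barcode-gated MEP2-GFP cells measured by flow cytometry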); conditions: S. cerevisiae MEP2-GFP strain, 3 h, at 10 µM, stronger effect = higher value, 100% means same as DMSO wells
[3] = TOR pathway RTG branch CIT2 reporter changes – S. cerevisiae, GFP fusion, multiplex flow cytometry, primary screen (AID 1870;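 active = percent response above a set limit, the screen-wide mean plus 3 SD, cut at about 130% in these data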;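 note: barcoded CIT2-GFP strain pooled with four other GFP strains with rapamycin as positive control; median GFP fluorescence per well over plate mean of DMSO wells so 100% = DMSO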); conditions: S. cerevisiae CIT2-GFP expression, 3 h, at 10 µM, stronger effect = higher value
[4] = TOR pathway LAP4-GFP level changes – S. cerevisiae, multiplex flow cytometry, primary screen (AID 1873;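 active = GFP signal, as percent of the solvent control, above the screen mean plus 3 SD, about 149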); conditions: S. cerevisiae LAP4-GFP expression, 3 h, at 10 µM, stronger effect = higher value
[5] = yeast AGP1-GFP level changes, GLN3 branch – cell-based, multiplex flow cytometry, S. cerevisiae, primary screen (AID 1887;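 active = GFP signal above the screen-wide mean plus 3 SD, that is over about 124.5% of the solvent control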;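 note: AGP1-GFP fusion strain of S. cerevisiae within a five-strain barcoded multiplex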); conditions: 3 h, at 10 µM, stronger effect = higher value
[6] = reduced mouse 2C T cell binding to pMHC/ICAM-1 vesicles – MLPCN validation set, flow cytometry, LFA-1/ICAM-1 modulator project, pilot screen (AID 2523;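 active = response below a set limit, under 55% cells CD8-positive and vesicle-bound, and CD8 cells' 90th-percentile brightness under 279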;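 for vesicle binding response: mean PE anti-B7-1 fluorescence of CD8+ cells relative to row control; 100% = QL9-loaded vesicles with DMSO vehicle in the same plate row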); conditions: 2C mouse CD8+ T cells, at 7 µM, stronger effect = lower value; double positive events: measured here: CD8+/vesicle+ event percentage
[7] = biological target: Integrin beta-1 (Homo sapiens) + Integrin alpha-4 (Homo sapiens) (UniProt P13612+P05556); assay: alpha4beta1 integrin LIBS antibody binding reduction – U937 cells, HUTS-21 mAb, flow cytometry, validation set, VLA-4 allosteric modulator project, pilot screen (AID 2674); conditions: HUTS-21 LIBS mAb binding, at 6.7 µM, stronger effect = higher value, binding induced by LDV ligand;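 note: antibody binding induced by the VLA-4 ligand LDV present at three times its Kd; 0% = LDV ligand with antibody and no compound and 100% = antibody without LDV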
[8] = calorie-restriction mimetic ROS inhibitors, yeast – validation compound set, pilot screen (AID 2706;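 active = superoxide response below 65% of plate, a cut near 3 SD across the whole screen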;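 note: yeast exposed to compound for one week at 30 degrees C before staining; 100% = mean of all compound wells on the same plate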); conditions: S. cerevisiae aging, superoxide DHE fluorescence; at 10 µM; stronger effect = lower value
[9] = biological target: Beta-adrenergic receptor kinase 1 (Homo sapiens) (UniProt P25098); assay: GRK2 binders displacing RNA aptamer, biochemical, validation, human GRK2, bead flow cytometry (AID 488806;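 active = aptamer binding inhibition above 30%, about 3 SD of noise from non-fluorescent compounds; inactive = inhibition at or below 30%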); conditions: bead-bound GRK2, FAM-aptamer displacement, at 10 µM, stronger effect = higher value
[10] = biological target: Beta-2 adrenergic receptor (Homo sapiens) (UniProt P07550); assay: agonist-induced loss of surface beta2AR – cell-based, FAP fluorogen, flow cytometry, validation set, pilot screen (AID 504459;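 active = percent response above 42, roughly 3 SD of non-fluorescent test compounds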;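 note: agonist-driven loss of surface beta2AR via internalization measured by FAP dye flow cytometry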); conditions: Am2.2-beta2AR cells, at 10 µM, stronger effect = higher value
[11] = biological target: AP-2 complex subunit beta (Homo sapiens) (UniProt P63010); assay: beta-arrestin/AP2 interaction blockers – biochemical, validation set, GST-AP2 beads, flow cytometry, pilot screen (AID 504541;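 active = inhibition above 54%, about 3 SD of non-fluorescent compounds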;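 note: AP2 carries R879A mutation and is captured from E. coli lysate; bead-bound FITC arrestin peptide fluorescence measuring arrestin peptide binding to AP2; 0% = DMSO wells and 100% = excess unlabeled arrestin peptide control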); conditions: FITC arrestin peptide, at 10 µM, stronger effect = higher value, AP2 beta2 appendage fragment, R879A mutant
[12] = cytosolic pH regulators acting via V-ATPase – S. cerevisiae, pHLuorin, HTS validation (AID 504600; in the data active = response above about 15%;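 note: plate controls were DMSO for no effect and reference compound for full effect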); conditions: V-ATPase proton transport, at 10 µM, stronger effect = higher value
[13] = tested on: anti-desmoglein-3 scFv antibody binding to human DSG3; assay: blockers of pathogenic pemphigus antibody–desmoglein-3 binding – biochemical, validation compound set, bead-based, flow cytometry, pilot screen (AID 588368;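 active = binding below the plate cutoff, the plate median minus 3 SD, with a reading above zero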;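 note: signal is the median channel fluorescence of bead-bound GFP antibody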); conditions: Protein G beads, DSG3-Fc, scFv-GFP binding, at 10 µM, stronger effect = lower value
[14] = Nile Red efflux blockade in pump-expressing yeast – validation compound set, multiplex, phenotypic, pilot screen (AID 588506;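 active = efflux inhibition above 0.42, the validation set average plus 4 SD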;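 note: Nile Red retained in cells so higher fluorescence means more efflux inhibition; 0 = negative control wells and 1 = enniatin B 25 µM full block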); conditions: S. cerevisiae pump-expressing triplex, Nile Red efflux flow cytometry; at 10 µM; stronger effect = higher value; the pumps come from Candida albicans
[15] = biological target: ATP-binding cassette sub-family B member 6 (Homo sapiens) (UniProt Q9NP58); assay: blockers of ABCB6-driven porphyrin uptake – K562-ABCB6 cells, flow cytometry, validation set, pilot screen (AID 588550;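 active = inhibition above the screen-wide mean plus 3 SD, about 51%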;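 note: 0% = DMSO wells and 100% = benzethonium chloride 70 µM positive control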); conditions: K562-ABCB6 porphyrin accumulation, 1 h, at 10 µM, stronger effect = higher value
[16] = AML differentiation inducers, ER-HoxA9 marrow cells – cell-based, GFP/MAC1 double positive, flow cytometry, validation set, primary screen (AID 588685;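 active = differentiation response of at least 50%, scaled between solvent and reference control, from cells with both markers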;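 note: compound exposure lasts four days before antibody staining and flow analysis; 0% = DMSO wells and 100% = 5 µM fulvestrant positive control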); conditions: stronger effect = higher value, normalized: vehicle 0, fulvestrant 100

Sequence of Beta-2 adrenergic receptor (Homo sapiens) (P07550 whole entry, looked up): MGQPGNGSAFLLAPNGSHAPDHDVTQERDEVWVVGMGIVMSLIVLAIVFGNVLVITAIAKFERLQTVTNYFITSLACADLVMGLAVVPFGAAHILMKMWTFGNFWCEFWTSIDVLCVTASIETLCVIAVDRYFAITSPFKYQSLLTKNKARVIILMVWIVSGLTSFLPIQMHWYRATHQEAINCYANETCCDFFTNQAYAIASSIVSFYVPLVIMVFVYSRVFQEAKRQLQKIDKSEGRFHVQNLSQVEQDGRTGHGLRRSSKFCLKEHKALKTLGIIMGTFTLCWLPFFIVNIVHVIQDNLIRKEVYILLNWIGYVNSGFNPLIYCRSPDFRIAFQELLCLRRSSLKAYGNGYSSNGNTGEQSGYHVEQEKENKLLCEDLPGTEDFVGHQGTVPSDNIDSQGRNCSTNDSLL
Sequence of AP-2 complex subunit beta (Homo sapiens) (P63010 whole entry, looked up, the tested form may be a part, one chain of several): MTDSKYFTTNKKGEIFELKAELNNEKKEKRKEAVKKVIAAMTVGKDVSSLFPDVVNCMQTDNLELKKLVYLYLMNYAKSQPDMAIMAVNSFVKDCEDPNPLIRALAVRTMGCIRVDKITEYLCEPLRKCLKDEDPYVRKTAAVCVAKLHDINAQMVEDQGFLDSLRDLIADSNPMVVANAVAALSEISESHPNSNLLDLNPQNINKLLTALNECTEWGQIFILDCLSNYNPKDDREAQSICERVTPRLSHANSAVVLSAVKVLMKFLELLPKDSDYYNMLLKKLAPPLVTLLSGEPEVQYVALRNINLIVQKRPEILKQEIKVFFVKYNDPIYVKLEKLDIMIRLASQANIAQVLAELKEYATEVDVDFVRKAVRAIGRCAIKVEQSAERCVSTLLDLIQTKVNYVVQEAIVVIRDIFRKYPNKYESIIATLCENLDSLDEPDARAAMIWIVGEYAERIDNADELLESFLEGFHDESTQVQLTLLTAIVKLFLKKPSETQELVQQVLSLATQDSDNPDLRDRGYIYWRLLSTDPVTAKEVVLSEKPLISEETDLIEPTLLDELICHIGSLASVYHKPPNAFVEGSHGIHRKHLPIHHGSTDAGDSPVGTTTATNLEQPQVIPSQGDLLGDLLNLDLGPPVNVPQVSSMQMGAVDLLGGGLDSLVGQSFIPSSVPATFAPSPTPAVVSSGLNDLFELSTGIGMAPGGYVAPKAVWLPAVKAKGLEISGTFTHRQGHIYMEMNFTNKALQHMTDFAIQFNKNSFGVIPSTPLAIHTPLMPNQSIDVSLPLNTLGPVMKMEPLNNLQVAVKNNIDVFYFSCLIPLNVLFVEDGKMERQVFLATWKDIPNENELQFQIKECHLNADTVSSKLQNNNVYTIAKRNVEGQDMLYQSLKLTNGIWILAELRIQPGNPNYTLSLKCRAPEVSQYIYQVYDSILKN
Sequence of Beta-adrenergic receptor kinase 1 (Homo sapiens) (P25098 whole entry, looked up): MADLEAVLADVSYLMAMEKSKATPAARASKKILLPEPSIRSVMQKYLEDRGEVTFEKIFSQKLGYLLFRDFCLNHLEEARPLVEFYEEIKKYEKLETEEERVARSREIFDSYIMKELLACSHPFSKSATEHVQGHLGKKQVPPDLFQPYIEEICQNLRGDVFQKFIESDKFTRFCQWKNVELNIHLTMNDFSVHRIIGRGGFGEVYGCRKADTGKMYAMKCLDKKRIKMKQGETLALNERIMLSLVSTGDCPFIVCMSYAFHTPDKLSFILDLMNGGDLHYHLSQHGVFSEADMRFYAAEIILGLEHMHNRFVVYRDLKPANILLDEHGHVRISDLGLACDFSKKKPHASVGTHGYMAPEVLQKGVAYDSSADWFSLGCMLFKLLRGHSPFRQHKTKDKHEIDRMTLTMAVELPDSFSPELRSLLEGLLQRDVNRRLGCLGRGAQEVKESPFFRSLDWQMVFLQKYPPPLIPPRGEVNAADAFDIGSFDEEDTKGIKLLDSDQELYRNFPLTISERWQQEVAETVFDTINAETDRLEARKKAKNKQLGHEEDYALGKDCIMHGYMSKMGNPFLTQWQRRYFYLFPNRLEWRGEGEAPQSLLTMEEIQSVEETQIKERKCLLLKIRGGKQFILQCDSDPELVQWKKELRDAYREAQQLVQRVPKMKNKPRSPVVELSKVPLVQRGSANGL
Sequence of Integrin beta-1 (Homo sapiens) + Integrin alpha-4 (Homo sapiens) (P05556 whole entry, looked up): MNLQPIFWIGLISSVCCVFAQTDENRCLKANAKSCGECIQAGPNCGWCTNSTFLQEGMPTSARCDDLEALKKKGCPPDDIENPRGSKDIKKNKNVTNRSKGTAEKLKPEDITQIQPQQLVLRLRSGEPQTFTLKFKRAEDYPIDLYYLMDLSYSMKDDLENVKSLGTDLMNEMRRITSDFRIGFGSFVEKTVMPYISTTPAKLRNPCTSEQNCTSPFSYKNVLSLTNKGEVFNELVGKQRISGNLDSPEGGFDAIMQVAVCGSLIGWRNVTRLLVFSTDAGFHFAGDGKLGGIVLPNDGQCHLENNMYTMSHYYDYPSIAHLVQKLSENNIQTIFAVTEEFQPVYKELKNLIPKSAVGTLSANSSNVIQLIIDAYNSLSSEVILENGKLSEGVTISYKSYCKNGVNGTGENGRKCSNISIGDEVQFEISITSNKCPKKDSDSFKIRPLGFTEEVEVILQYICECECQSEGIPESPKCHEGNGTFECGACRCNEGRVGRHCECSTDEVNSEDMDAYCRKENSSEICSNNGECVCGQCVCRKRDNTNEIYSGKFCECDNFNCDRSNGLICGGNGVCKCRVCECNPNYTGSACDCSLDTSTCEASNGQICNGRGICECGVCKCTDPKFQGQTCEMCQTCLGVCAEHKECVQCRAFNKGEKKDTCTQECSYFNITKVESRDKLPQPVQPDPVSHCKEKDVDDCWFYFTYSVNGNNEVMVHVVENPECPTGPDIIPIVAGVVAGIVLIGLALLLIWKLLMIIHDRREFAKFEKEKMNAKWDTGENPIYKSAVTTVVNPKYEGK
Sequence of Integrin beta-1 (Homo sapiens) + Integrin alpha-4 (Homo sapiens) (P13612 whole entry, looked up): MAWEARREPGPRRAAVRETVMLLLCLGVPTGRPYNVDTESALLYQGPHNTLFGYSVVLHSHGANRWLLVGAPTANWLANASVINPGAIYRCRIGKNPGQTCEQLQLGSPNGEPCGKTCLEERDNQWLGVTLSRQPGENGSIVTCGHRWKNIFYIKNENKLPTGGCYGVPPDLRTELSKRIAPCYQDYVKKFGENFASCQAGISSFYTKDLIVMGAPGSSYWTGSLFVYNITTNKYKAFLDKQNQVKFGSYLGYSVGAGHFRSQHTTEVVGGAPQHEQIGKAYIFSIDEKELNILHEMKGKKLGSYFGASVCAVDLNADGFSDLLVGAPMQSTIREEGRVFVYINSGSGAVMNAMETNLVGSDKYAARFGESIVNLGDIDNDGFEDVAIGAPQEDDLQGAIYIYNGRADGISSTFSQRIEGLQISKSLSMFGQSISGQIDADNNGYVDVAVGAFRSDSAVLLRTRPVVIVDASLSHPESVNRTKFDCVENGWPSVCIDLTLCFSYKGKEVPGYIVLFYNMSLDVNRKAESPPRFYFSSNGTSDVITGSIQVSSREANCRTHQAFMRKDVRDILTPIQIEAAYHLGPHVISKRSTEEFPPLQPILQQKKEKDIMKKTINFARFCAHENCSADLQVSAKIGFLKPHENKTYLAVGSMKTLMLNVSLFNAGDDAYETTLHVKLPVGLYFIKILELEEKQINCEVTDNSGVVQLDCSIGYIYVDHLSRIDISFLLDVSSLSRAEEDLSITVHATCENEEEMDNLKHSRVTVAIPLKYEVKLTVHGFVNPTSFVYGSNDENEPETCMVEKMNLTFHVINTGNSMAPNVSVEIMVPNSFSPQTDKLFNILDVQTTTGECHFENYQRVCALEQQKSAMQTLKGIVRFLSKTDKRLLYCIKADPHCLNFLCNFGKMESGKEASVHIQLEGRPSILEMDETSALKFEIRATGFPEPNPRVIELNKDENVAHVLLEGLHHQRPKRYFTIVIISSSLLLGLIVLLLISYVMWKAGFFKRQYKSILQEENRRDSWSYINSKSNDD
Sequence of ATP-binding cassette sub-family B member 6 (Homo sapiens) (Q9NP58 whole entry, looked up): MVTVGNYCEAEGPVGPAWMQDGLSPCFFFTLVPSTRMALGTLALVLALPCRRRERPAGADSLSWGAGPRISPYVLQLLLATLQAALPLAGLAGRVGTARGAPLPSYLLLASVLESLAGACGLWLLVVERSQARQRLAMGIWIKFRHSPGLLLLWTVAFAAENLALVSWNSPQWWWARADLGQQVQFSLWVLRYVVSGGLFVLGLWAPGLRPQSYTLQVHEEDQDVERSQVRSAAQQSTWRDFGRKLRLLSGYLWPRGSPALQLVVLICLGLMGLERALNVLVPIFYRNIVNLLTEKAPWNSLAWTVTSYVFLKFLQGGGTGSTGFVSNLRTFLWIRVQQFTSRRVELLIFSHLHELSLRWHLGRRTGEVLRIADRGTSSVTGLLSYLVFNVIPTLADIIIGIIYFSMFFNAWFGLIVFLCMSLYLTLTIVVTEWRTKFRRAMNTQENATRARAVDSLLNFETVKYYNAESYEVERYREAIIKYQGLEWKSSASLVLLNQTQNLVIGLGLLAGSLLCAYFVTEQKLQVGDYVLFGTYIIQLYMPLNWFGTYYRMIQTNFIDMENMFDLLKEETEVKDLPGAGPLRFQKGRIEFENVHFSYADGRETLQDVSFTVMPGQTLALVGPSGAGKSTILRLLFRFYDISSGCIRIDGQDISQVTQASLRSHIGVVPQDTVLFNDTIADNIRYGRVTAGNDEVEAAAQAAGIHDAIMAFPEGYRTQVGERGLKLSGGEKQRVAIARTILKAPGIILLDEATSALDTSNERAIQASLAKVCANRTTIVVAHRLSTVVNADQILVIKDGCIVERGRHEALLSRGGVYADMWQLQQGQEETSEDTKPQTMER

SMILES	percent of DMSO control GFP [1]	GFP response vs DMSO [2]	percent response of DMSO control [3]	GFP response vs DMSO [4]	GFP response, % of DMSO [5]	double positive events [6]	vesicle binding response [6]	inhibition [7]	superoxide response (% of plate) [8]	aptamer binding inhibition [9]	response [10]	inhibition [11]	response [12]	binding (% of control) [13]	efflux inhibition (fraction of control) [14]	inhibition [15]	differentiation response [16]
Cn1nnnc1SCC1=C(C(=O)O)N2C(=O)[C@@H](NC(=O)[C@H](O)c3ccccc3)[C@H]2SC1	97.7% (inactive)	115% (inactive)	106% (inactive)	90.2% (inactive)	103% (inactive)	67.4%	318% (inactive)	0.64% (inactive)	86.1% (inactive)	13% (inactive)	3.85% (inactive)	3.95% (inactive)	1.15% (inactive)	107% (inactive)	0.3 (inactive)	16% (inactive)	15.6% (inactive)
Cc1cccc(C(=O)c2cccc(C)c2)c1	105% (inactive)	103% (inactive)	109% (inactive)	105% (inactive)	105% (inactive)	56%	45.4% (inactive)	12% (inactive)	104% (inactive)	0% (inactive)	-8.97% (inactive)	-6.55% (inactive)	1.1% (inactive)	98.7% (inactive)	-0.17 (inactive)	1% (inactive)	-7.57% (inactive)
CC(=O)OC[C@H]1O[C@@H](Sc2cccc3cccnc23)[C@H](OC(C)=O)[C@@H](OC(C)=O)[C@H]1OC(C)=O	98.9% (inactive)	99.6% (inactive)	99% (inactive)	117% (inactive)	94.6% (inactive)	62.5%	187% (inactive)	-5.38% (inactive)	105% (inactive)	4% (inactive)	-27.5% (inactive)	-0.13% (inactive)	0.07% (inactive)	104% (inactive)	0.04 (inactive)	-2% (inactive)	-5.97% (inactive)
CCN(CC)C(=O)c1sc(NC(=O)c2c(OC)cccc2OC)c(C#N)c1C	101% (inactive)	98.7% (inactive)	105% (inactive)	88.2% (inactive)	94.7% (inactive)	66.7%	229% (inactive)	1.59% (inactive)	95.2% (inactive)	4% (inactive)	-1.95% (inactive)	-5.78% (inactive)	12% (inactive)	97.3% (inactive)	-0.025 (inactive)	14% (inactive)	5.67% (inactive)
COc1ccc2[nH]c(=O)c(CN(C(=O)c3ccco3)C(C)C)cc2c1	91.7% (inactive)	148% (active)	103% (inactive)	83.6% (inactive)	92.6% (inactive)	72.1%	221% (inactive)	4.52% (inactive)	108% (inactive)	3% (inactive)	-2.75% (inactive)	-1.83% (inactive)	-5.39% (inactive)	101% (inactive)	0.41 (inactive)	9% (inactive)	0% (inactive)
CCCCC(=O)O[C@H]1CC[C@H]2[C@@H]3CCc4cc(O)ccc4[C@H]3CC[C@]12C	100% (inactive)	105% (inactive)	109% (inactive)	125% (inactive)	116% (inactive)	62.5%	210% (inactive)	29.5% (inactive)	93.8% (inactive)	-4% (inactive)	52.1% (active)	30.7% (inactive)	-0.48% (inactive)	106% (inactive)	-0.17 (inactive)	-1% (inactive)	-6.96% (inactive)
CC1(C)O[C@@H]2C[C@H]3[C@@H]4C[C@H](F)C5=CC(=O)C=C[C@]5(C)[C@@]4(F)[C@@H](O)C[C@]3(C)[C@]2(C(=O)CO)O1	102% (inactive)	102% (inactive)	105% (inactive)	102% (inactive)	111% (inactive)	57.8%	113% (inactive)	-5.11% (inactive)	103% (inactive)	1% (inactive)	6.68% (inactive)	-10.8% (inactive)	0.85% (inactive)	104% (inactive)	-0.025 (inactive)	19% (inactive)	-8.96% (inactive)
O=c1nc2n(c3c1oc1ccccc13)Cc1ccccc1-2	100% (inactive)	105% (inactive)	104% (inactive)	105% (inactive)	108% (inactive)	56.6%	142% (inactive)	-3.77% (inactive)	93.6% (inactive)	-1% (inactive)	-25.7% (inactive)	-6.48% (inactive)	-0.9% (inactive)	99.6% (inactive)	-0.3 (inactive)	-3% (inactive)	-6.03% (inactive)
COC(=O)CSc1nc2ccc(N)cc2s1	104% (inactive)	103% (inactive)	104% (inactive)	95.3% (inactive)	97.8% (inactive)	64.4%	189% (inactive)	-3.57% (inactive)	110% (inactive)	-1% (inactive)	5.1% (inactive)	4.01% (inactive)	-1.65% (inactive)	92% (inactive)	0.02 (inactive)	-5% (inactive)	12% (inactive)
O=C1CCCC(=O)C1=Cc1c[nH]c2ccccc12	97.9% (inactive)	102% (inactive)	95.1% (inactive)	112% (inactive)	106% (inactive)	62%	226% (inactive)	9.95% (inactive)	108% (inactive)	3% (inactive)	28.4% (inactive)	7.17% (inactive)	5.91% (inactive)	98.5% (inactive)	0 (inactive)	-6% (inactive)	5.85% (inactive)
Cc1nc(C2CC(=O)OC23CCCCC3)cs1 (stereo unspecified)	94.4% (inactive)	106% (inactive)	94.8% (inactive)	116% (inactive)	94% (inactive)	61.4%	136% (inactive)	-0.43% (inactive)	104% (inactive)	9% (inactive)	-0.69% (inactive)	-1.27% (inactive)	1.08% (inactive)	98.7% (inactive)	-0.24 (inactive)	7% (inactive)	-20% (inactive)
CC(C)C12CN3CC(C(C)C)(CN(C1)C3c1ccccc1)C2O (stereo unspecified)	98.9% (inactive)	101% (inactive)	101% (inactive)	101% (inactive)	109% (inactive)	63.9%	110% (inactive)	14.2% (inactive)	99.3% (inactive)	6% (inactive)	-12.3% (inactive)	8.13% (inactive)	-11% (inactive)	104% (inactive)	-0.09 (inactive)	6% (inactive)	-0.06% (inactive)
CC(=O)OCC[N+](C)(C)C	95.9% (inactive)	116% (inactive)	101% (inactive)	83.6% (inactive)	105% (inactive)	61.2% and 60.9%	178% (inactive) and 161% (inactive)	-20.7% (inactive) and 1.44% (inactive)	90.4% (inactive) and 67.4% (inactive)	4% (inactive) and 1% (inactive)	-3.17% (inactive) and -8.19% (inactive)	-8.61% (inactive) and -2% (inactive)	2.52% (inactive) and -3.48% (inactive)	102% (inactive) and 106% (inactive)	0.09 (inactive) and 0 (inactive)	6% (inactive) and 10% (inactive)	2.46% (inactive) and -2.03% (inactive)
CCC1(c2ccccc2)NC(=S)N(c2ccc(C)c(C)c2)N1 (stereo unspecified)	100% (inactive)	106% (inactive)	105% (inactive)	108% (inactive)	108% (inactive)	59.8%	184% (inactive)	5.69% (inactive)	107% (inactive)	2% (inactive)	-12.6% (inactive)	1.79% (inactive)	2.75% (inactive)	105% (inactive)	0.04 (inactive)	3% (inactive)	-12.9% (inactive)
CCc1cc(=O)oc2cc(OCc3nn[nH]n3)ccc12	102% (inactive)	100% (inactive)	96.6% (inactive)	96% (inactive)	100% (inactive)	65.5%	174% (inactive)	-10.8% (inactive)	106% (inactive)	5% (inactive)	-3.63% (inactive)	9.23% (inactive)	-0.49% (inactive)	103% (inactive)	0.02 (inactive)	14% (inactive)	0.24% (inactive)
CCCC(=O)Nc1ccccc1NC(C)=O	101% (inactive)	102% (inactive)	108% (inactive)	99.1% (inactive)	104% (inactive)	65.9%	170% (inactive)	-9.13% (inactive)	111% (inactive)	1% (inactive)	5.03% (inactive)	-1.46% (inactive)	0.04% (inactive)	95.1% (inactive)	1.13 (active)	0% (inactive)	-1.65% (inactive)
CC(C)C(=O)Nc1c(O)c2ccccc2[nH]c1=O	95.6% (inactive)	91.9% (inactive)	93.9% (inactive)	151% (active)	96.6% (inactive)	62%	220% (inactive)	6.4% (inactive)	111% (inactive)	0% (inactive)	7.52% (inactive)	-0.19% (inactive)	-4.44% (inactive)	96.6% (inactive)	0.15 (inactive)	11% (inactive)	-4% (inactive)
O[C@H]1COC2C1OC[C@@H]2O (stereo partly specified)	99% (inactive)	107% (inactive)	102% (inactive)	115% (inactive)	118% (inactive)	58.3%	204% (inactive)	1.44% (inactive)	87.6% (inactive)	0% (inactive)	-28.6% (inactive)	3.72% (inactive)	1.96% (inactive)	104% (inactive)	0 (inactive)	2% (inactive)	-4.99% (inactive)
